# From PubChem BioAssay AID1159580 (chemical genetic matrix, 2015)
# Hit rate of the full screen: of about 5,500 compounds, about 2,000 (36%) were called active. Inconclusive results (about 18%) are left out. This is one part of the list. A number with no mark means an inactive call. No stated cut-off is given here; in the data, active means normalized growth mostly below about 0.91 (no sharp cut-off); inconclusive means no clear call, values can overlap the other calls; inactive means mostly above about 0.92.
# Assay: chemical genetic growth profiling, strain panel (AID 1159580);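 further: tested at 20 µM; growth read once vehicle control cultures reached saturation at 30 °C; 1 = growth at the plate median or of vehicle wells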
# Settings: growth OD
structure (smiles),measurement,setting,value
O=C1c2ccccc2C(=O)c2c1ccc(O)c2O,normalized growth,"S. cerevisiae deletion strains, locus YJL187C, strain SWE1, stronger effect = lower value",0.524 (active)
same,normalized growth,"S. cerevisiae deletion strains, locus YJR066W, strain TOR1, stronger effect = lower value",0.565 (active)
same,normalized growth,"S. cerevisiae deletion strains, locus YKL009W, strain mrt4, stronger effect = lower value",0.907
same,normalized growth,"S. cerevisiae deletion strains, locus YKL068W, stronger effect = lower value",0.854 (active)
same,normalized growth,"S. cerevisiae deletion strains, locus YKL085W, strain MDH1 (second series), stronger effect = lower value",0.868 (active)
same,normalized growth,"S. cerevisiae deletion strains, locus YKL085W, strain MDH1, stronger effect = lower value",0.868 (active)
same,normalized growth,"S. cerevisiae deletion strains, locus YKL160W, strain elf1, stronger effect = lower value",0.568 (active)
same,normalized growth,"S. cerevisiae deletion strains, locus YKL190W, strain CNB1, stronger effect = lower value",0.286 (active)
same,normalized growth,"S. cerevisiae deletion strains, locus YKR001C, strain vps1, stronger effect = lower value",0.26 (active)
same,normalized growth,"S. cerevisiae deletion strains, locus YKR026C, strain gcn3, stronger effect = lower value",0.744 (active)
same,normalized growth,"S. cerevisiae deletion strains, locus YKR091W, strain srl3, stronger effect = lower value",0.714 (active)
same,normalized growth,"S. cerevisiae deletion strains, locus YLL001W, strain dnm1, stronger effect = lower value",0.492 (active)
same,normalized growth,"S. cerevisiae deletion strains, locus YLL026W, stronger effect = lower value",0.576 (active)
same,normalized growth,"S. cerevisiae deletion strains, locus YLL041C, strain sdh2, stronger effect = lower value",0.733 (active)
same,normalized growth,"S. cerevisiae deletion strains, locus YLR027C, strain aat2, stronger effect = lower value",0.578 (active)
same,normalized growth,"S. cerevisiae deletion strains, locus YLR039C, strain RIC1, stronger effect = lower value",0.149 (active)
same,normalized growth,"S. cerevisiae deletion strains, locus YLR058C, strain SHM2, stronger effect = lower value",0.203 (active)
same,normalized growth,"S. cerevisiae deletion strains, locus YLR102C, strain apc9, stronger effect = lower value",0.516 (active)
same,normalized growth,"S. cerevisiae deletion strains, locus YLR113W, strain HOG1, stronger effect = lower value",0.56 (active)
same,normalized growth,"S. cerevisiae deletion strains, locus YLR221C, strain rsa3, stronger effect = lower value",0.538 (active)
same,normalized growth,"S. cerevisiae deletion strains, locus YLR258W, strain gsy2, stronger effect = lower value",0.58 (active)
same,normalized growth,"S. cerevisiae deletion strains, locus YLR262C, strain YPT6 (second series), stronger effect = lower value",0.201 (active)
same,normalized growth,"S. cerevisiae deletion strains, locus YLR268W, strain sec22, stronger effect = lower value",0.194 (active)
same,normalized growth,"S. cerevisiae deletion strains, locus YLR320W, strain mms22, stronger effect = lower value",0.374 (active)
same,normalized growth,"S. cerevisiae deletion strains, locus YLR342W, strain FKS1, stronger effect = lower value",0.453 (active)
same,normalized growth,"S. cerevisiae deletion strains, locus YLR357W, strain rsc2, stronger effect = lower value",0.579 (active)
same,normalized growth,"S. cerevisiae deletion strains, locus YLR370C, strain arc18, stronger effect = lower value",0.539 (active)
same,normalized growth,"S. cerevisiae deletion strains, locus YLR371W, strain rom2, stronger effect = lower value",0.316 (active)
same,normalized growth,"S. cerevisiae deletion strains, locus YLR384C, strain iki3, stronger effect = lower value",0.574 (active)
same,normalized growth,"S. cerevisiae deletion strains, locus YLR418C, strain cdc73, stronger effect = lower value",0.225 (active)
same,normalized growth,"S. cerevisiae deletion strains, locus YML016C, strain PPZ1, stronger effect = lower value",0.195 (active)
same,normalized growth,"S. cerevisiae deletion strains, locus YML032C, strain rad52, stronger effect = lower value",0.487 (active)
same,normalized growth,"S. cerevisiae deletion strains, locus YML120C, strain ndi1, stronger effect = lower value",0.602 (active)
same,normalized growth,"S. cerevisiae deletion strains, locus YML124C, strain tub3, stronger effect = lower value",0.547 (active)
same,normalized growth,"S. cerevisiae deletion strains, locus YMR058W, strain fet3, stronger effect = lower value",0.444 (active)
same,normalized growth,"S. cerevisiae deletion strains, locus YMR078C, strain ctf18, stronger effect = lower value",0.455 (active)
same,normalized growth,"S. cerevisiae deletion strains, locus YMR125W, strain sto1, stronger effect = lower value",0.773 (active)
same,normalized growth,"S. cerevisiae deletion strains, locus YMR129W, stronger effect = lower value",0.69 (active)
same,normalized growth,"S. cerevisiae deletion strains, locus YMR205C, strain PFK2, stronger effect = lower value",0.423 (active)
same,normalized growth,"S. cerevisiae deletion strains, locus YMR223W, strain ubp8, stronger effect = lower value",0.408 (active)
same,normalized growth,"S. cerevisiae deletion strains, locus YMR231W, strain pep5, stronger effect = lower value",0.641 (active)
same,normalized growth,"S. cerevisiae deletion strains, locus YMR263W, strain SAP30, stronger effect = lower value",0.295 (active)
same,normalized growth,"S. cerevisiae deletion strains, locus YMR307W, strain GAS1, stronger effect = lower value",0.167 (active)
same,normalized growth,"S. cerevisiae deletion strains, locus YNL067W, strain RPL9B, stronger effect = lower value",0.324 (active)
same,normalized growth,"S. cerevisiae deletion strains, locus YNL071W, strain lat1, stronger effect = lower value",0.386 (active)
same,normalized growth,"S. cerevisiae deletion strains, locus YNL128W, strain TEP1, stronger effect = lower value",0.216 (active)
same,normalized growth,"S. cerevisiae deletion strains, locus YNL153C, strain GIM3, stronger effect = lower value",0.28 (active)
same,normalized growth,"S. cerevisiae deletion strains, locus YNL183C, strain NPR1, stronger effect = lower value",0.596 (active)
same,normalized growth,"S. cerevisiae deletion strains, locus YNL209W, strain ssb2, stronger effect = lower value",0.265 (active)
same,normalized growth,"S. cerevisiae deletion strains, locus YNL233W, strain BNI4, stronger effect = lower value",0.246 (active)
same,normalized growth,"S. cerevisiae deletion strains, locus YNL248C, strain rpa49, stronger effect = lower value",0.458 (active)
same,normalized growth,"S. cerevisiae deletion strains, locus YNL250W, strain rad50, stronger effect = lower value",0.895 (active)
same,normalized growth,"S. cerevisiae deletion strains, locus YNL271C, strain bni1, stronger effect = lower value",0.828 (active)
same,normalized growth,"S. cerevisiae deletion strains, locus YNL298W, strain CLA4, stronger effect = lower value",0.775 (active)
same,normalized growth,"S. cerevisiae deletion strains, locus YNL307C, strain MCK1, stronger effect = lower value",0.188 (active)
same,normalized growth,"S. cerevisiae deletion strains, locus YNL322C, strain KRE1 (second series), stronger effect = lower value",0.726 (active)
same,normalized growth,"S. cerevisiae deletion strains, locus YNR049C, strain mso1, stronger effect = lower value",0.659 (active)
same,normalized growth,"S. cerevisiae deletion strains, locus YNR052C, strain pop2, stronger effect = lower value",0.218 (active)
same,normalized growth,"S. cerevisiae deletion strains, locus YOL012C, strain htz1",0.219
same,normalized growth,"S. cerevisiae deletion strains, locus YOL147C, strain pex11, stronger effect = lower value",0.362 (active)
same,normalized growth,"S. cerevisiae deletion strains, locus YOR001W, strain rrp6, stronger effect = lower value",0.608 (active)
same,normalized growth,"S. cerevisiae deletion strains, locus YOR061W, strain CKA2, stronger effect = lower value",0.237 (active)
same,normalized growth,"S. cerevisiae deletion strains, locus YOR069W, strain VPS5, stronger effect = lower value",0.314 (active)
same,normalized growth,"S. cerevisiae deletion strains, locus YOR070C, strain gyp1, stronger effect = lower value",0.496 (active)
same,normalized growth,"S. cerevisiae deletion strains, locus YOR080W, strain dia2, stronger effect = lower value",0.638 (active)
same,normalized growth,"S. cerevisiae deletion strains, locus YOR083W, strain WHI5, stronger effect = lower value",0.475 (active)
same,normalized growth,"S. cerevisiae deletion strains, locus YOR106W, strain vam3, stronger effect = lower value",0.302 (active)
same,normalized growth,"S. cerevisiae deletion strains, locus YOR136W, strain idh2, stronger effect = lower value",0.433 (active)
same,normalized growth,"S. cerevisiae deletion strains, locus YOR144C, strain elg1, stronger effect = lower value",0.561 (active)
same,normalized growth,"S. cerevisiae deletion strains, locus YOR184W, strain ser1, stronger effect = lower value",0.209 (active)
same,normalized growth,"S. cerevisiae deletion strains, locus YOR231W, strain MKK1, stronger effect = lower value",0.707 (active)
same,normalized growth,"S. cerevisiae deletion strains, locus YOR265W, strain rbl2, stronger effect = lower value",0.503 (active)
same,normalized growth,"S. cerevisiae deletion strains, locus YOR270C, strain vph1, stronger effect = lower value",0.278 (active)
same,normalized growth,"S. cerevisiae deletion strains, locus YOR290C, strain snf2, stronger effect = lower value",0.41 (active)
same,normalized growth,"S. cerevisiae deletion strains, locus YOR316C, strain cot1, stronger effect = lower value",0.474 (active)
same,normalized growth,"S. cerevisiae deletion strains, locus YPL051W, strain arl3, stronger effect = lower value",0.295 (active)
same,normalized growth,"S. cerevisiae deletion strains, locus YPL078C, strain atp4, stronger effect = lower value",0.471 (active)
same,normalized growth,"S. cerevisiae deletion strains, locus YPL106C, strain sse1, stronger effect = lower value",0.502 (active)
same,normalized growth,"S. cerevisiae deletion strains, locus YPL240C, strain hsp82, stronger effect = lower value",0.613 (active)
same,normalized growth,"S. cerevisiae deletion strains, locus YPL256C, strain CLN2, stronger effect = lower value",0.749 (active)
same,normalized growth,"S. cerevisiae deletion strains, locus YPR119W, strain clb2, stronger effect = lower value",0.558 (active)
same,normalized growth,"S. cerevisiae deletion strains, locus YPR141C, strain kar3, stronger effect = lower value",0.854 (active)
same,normalized growth,"S. cerevisiae deletion strains, locus YPR163C, strain tif3, stronger effect = lower value",0.214 (active)
same,normalized growth,"S. cerevisiae deletion strains, locus YPR167C, strain met16, stronger effect = lower value",0.377 (active)
same,normalized growth,"S. cerevisiae deletion strains, strain wtn01, stronger effect = lower value",0.295 (active)
same,normalized growth,"S. cerevisiae strains, strain wild type, stronger effect = lower value",0.166 (active)
